Inconclusive results are not listed. Active and inactive are the calls of the source. The calls were made as follows: active = hit-call score of the fitted dose curve at least 0.9, where 1 is the maximum; inconclusive = response in the unintended direction; inactive = score below 0.9.

Sequence of human Adenosine Transporter (Adot), SLC29A1 (gene 2030) (Q99808 whole entry, looked up): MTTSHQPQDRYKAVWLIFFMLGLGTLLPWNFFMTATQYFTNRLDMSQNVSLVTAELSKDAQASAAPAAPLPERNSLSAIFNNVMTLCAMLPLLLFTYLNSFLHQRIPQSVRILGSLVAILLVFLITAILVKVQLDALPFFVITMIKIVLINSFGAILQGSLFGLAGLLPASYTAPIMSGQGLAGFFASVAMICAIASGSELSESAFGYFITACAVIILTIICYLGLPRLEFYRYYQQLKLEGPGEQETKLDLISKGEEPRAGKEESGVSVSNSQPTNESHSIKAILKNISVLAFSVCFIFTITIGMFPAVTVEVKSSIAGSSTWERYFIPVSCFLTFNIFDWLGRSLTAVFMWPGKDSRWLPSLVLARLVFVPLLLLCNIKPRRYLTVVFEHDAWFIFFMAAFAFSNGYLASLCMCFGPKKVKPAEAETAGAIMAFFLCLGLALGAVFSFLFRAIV
Sequence of Estrogen receptor beta (Homo sapiens) (Q92731 whole entry, looked up, the tested form may be a part): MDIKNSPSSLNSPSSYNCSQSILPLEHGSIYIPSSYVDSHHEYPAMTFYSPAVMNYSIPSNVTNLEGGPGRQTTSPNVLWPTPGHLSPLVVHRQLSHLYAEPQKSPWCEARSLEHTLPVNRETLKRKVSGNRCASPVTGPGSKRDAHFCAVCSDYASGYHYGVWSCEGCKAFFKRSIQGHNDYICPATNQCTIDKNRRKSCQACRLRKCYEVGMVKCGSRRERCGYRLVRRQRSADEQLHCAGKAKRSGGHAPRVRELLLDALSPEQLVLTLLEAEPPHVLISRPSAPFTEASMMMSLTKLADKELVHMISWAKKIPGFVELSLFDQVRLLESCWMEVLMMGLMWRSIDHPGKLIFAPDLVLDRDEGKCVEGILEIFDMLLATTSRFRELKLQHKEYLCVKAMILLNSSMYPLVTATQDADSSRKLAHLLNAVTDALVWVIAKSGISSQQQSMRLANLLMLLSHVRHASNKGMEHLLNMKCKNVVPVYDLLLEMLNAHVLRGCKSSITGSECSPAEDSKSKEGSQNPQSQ
Sequence of human Peroxisome Proliferator-activated Receptor alpha (PPARa), PPARA (gene 5465) (Q07869 whole entry, looked up): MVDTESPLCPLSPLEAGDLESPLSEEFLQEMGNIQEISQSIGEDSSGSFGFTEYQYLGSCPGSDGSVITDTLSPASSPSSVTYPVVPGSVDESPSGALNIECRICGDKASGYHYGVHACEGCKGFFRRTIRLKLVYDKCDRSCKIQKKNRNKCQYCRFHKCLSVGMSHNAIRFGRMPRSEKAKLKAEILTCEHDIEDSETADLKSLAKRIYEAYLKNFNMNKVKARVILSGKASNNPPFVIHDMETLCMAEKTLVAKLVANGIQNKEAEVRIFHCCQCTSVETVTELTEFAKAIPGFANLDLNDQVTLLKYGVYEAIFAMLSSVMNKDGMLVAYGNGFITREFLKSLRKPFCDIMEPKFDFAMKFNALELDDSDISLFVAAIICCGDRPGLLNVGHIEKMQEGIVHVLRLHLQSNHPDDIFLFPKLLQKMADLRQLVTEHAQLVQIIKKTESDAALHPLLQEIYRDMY
Sequence of Glucocorticoid receptor (Homo sapiens) (P04150 whole entry, looked up): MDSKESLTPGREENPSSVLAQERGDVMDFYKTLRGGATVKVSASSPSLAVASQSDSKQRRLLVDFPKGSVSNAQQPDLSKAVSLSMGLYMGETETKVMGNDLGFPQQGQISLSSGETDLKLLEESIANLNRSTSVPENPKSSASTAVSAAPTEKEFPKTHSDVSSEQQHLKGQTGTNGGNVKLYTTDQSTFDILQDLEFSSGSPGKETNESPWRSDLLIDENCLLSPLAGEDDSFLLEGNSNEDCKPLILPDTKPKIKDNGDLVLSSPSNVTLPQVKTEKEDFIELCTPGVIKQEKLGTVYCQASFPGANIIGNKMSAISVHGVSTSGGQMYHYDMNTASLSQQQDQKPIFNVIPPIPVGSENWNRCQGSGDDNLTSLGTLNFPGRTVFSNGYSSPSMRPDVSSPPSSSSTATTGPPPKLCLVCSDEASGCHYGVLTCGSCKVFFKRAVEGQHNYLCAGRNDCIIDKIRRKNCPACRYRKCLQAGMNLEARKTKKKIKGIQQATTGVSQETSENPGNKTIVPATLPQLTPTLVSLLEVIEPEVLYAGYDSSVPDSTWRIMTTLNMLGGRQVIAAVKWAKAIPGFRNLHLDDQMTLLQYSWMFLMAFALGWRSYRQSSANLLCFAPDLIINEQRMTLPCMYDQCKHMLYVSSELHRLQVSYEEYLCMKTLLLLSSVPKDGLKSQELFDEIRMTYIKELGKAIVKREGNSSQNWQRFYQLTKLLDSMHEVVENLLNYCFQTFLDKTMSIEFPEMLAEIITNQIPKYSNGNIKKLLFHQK
Sequence of human Thyroid Receptor Alpha (TRa), THRA (gene 7067) (P10827 whole entry, looked up): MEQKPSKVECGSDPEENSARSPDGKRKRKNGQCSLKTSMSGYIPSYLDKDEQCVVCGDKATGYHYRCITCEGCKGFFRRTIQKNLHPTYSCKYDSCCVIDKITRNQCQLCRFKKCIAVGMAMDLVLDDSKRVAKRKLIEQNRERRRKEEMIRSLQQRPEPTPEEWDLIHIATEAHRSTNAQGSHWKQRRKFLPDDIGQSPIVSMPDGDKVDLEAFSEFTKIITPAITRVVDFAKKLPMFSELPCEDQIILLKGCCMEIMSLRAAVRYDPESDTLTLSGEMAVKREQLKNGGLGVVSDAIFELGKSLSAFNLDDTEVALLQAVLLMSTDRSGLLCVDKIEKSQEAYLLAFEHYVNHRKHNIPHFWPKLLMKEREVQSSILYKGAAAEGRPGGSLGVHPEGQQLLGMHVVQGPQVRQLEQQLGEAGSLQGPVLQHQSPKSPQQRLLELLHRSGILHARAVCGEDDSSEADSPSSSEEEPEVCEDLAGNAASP
Sequence of Nuclear receptor subfamily 1 group I member 2 (Homo sapiens) (O75469 whole entry, looked up): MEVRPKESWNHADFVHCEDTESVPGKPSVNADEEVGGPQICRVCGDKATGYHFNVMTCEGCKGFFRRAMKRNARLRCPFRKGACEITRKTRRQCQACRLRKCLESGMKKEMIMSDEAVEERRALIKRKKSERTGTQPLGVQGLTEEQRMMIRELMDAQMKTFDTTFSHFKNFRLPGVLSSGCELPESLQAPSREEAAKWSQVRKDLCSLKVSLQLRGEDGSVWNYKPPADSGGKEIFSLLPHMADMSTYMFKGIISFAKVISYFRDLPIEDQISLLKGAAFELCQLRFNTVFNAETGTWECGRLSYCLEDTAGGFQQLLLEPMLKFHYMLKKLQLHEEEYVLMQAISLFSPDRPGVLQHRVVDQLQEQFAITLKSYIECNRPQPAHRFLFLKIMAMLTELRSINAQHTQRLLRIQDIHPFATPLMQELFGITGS

One test deals with Estrogen receptor beta (Homo sapiens) (UniProt Q92731). Description: OT_ER_ERbERb_0480: Odyssey Thera (OT) 8-hour HEK293T Protein-Complementation Assay for Estrogen Receptor-beta/-beta Homodimer (AID 2283357).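 Also: active means signal gain over DMSO baseline.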 The method in brief:
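Fluorescence intensity, nuclear for agonists and nuclear plus cytoplasmic for antagonists, was quantified by laser scanning cytometry versus vehicle after 8 h treatment. The cells were HEK293T stably carrying ER beta LBD fragment-complementation partners.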
For `CC[C@H](C)C(=O)O[C@H]1C[C@@H](C)C=C2C=C[C@H](C)[C@H](CC[C@@H]3C[C@@H](O)CC(=O)O3)[C@H]21`, the call was inactive.

Regarding `CCCCCCCCO`, the call was inactive.

Regarding `CC(C)=CCCC(C)CCO` (stereo unspecified), the outcome was inactive.

With `COc1ccc2sc(C(=O)Nc3nnn[nH]3)c(OC(C)C)c2c1`, the result was inactive.

Consider `C=CC(=C)CCC=C(C)C`, for which the outcome was inactive.

With `CC[C@H]1CC[C@H](NCc2cc3c(cc2OC)[C@H]2C[C@H]2C(=O)N3C)[C@H](c2ccccc2)N1`, the compound was called inactive.

As for `COc1cccc(-c2ccc(/C=C\CN3CCCCCC3)cc2Cl)c1`, the outcome was inactive.

On to `CC/C(=C\C(=N/O)C(N)=O)C(C)[N+](=O)[O-]` (stereo unspecified), for which the compound was called inactive.

Regarding `CC(C)CCO`, the call was inactive.

For `Cn1c(=O)cc(Oc2ccc(F)cc2F)c2cnc(NCC(C)(C)O)nc21`, the compound was classed as inactive.

For `O=c1n(CC2CO2)c(=O)n(CC2CO2)c(=O)n1CC1CO1` (stereo unspecified), the compound was called inactive.

In the case of `COC(=O)c1c(Cl)c(Cl)c(C(=O)OC)c(Cl)c1Cl`, the AC50 is 50 µM (active).

Take `CNS(=O)(=O)c1cc(C(=O)N2CCC(CCN3C4CCC3CC(n3c(C)nc5ccccc53)C4)(c3cccc(F)c3)CC2)c(Cl)cc1F` (stereo unspecified): the outcome was inactive.

On to `O=P(OC(CCl)CCl)(OC(CCl)CCl)OC(CCl)CCl`, for which the outcome was inactive.

As to `Cn1cnc([N+](=O)[O-])c1Sc1ncnc2nc[nH]c12`, the compound was classed as inactive.

Take `Cc1ccc(N)cc1O`: the compound was classed as inactive.

`CC(C)=CCCC(C)=CC=O`: the compound was called inactive.

`CCn1nc(Cc2ccccc2)cc1C1CCN(C[C@H]2C[C@H](N(C)[C@@H](C(=O)O)C(C)C)C[C@@H]2c2cccc(F)c2)CC1`: the outcome was inactive.

In the case of `CCC(C)(C)C(=O)O[C@H]1C[C@@H](C)C=C2C=C[C@H](C)[C@H](CC[C@@H]3C[C@@H](O)CC(=O)O3)[C@H]21`, the outcome was inactive.

For `C=CCCCCCCCCC(=O)O`, the compound was classed as inactive.

A further test has as its target human Peroxisome Proliferator-activated Receptor alpha (PPARa), PPARA (gene 5465) (UniProt Q07869). Description: NVS_NR_hPPARa: NovaScreen (NVS) Nuclear Receptor Binding Assay for human Peroxisome Proliferator-activated Receptor alpha (PPARa) (AID 2283359).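 Also: activity means loss of TR-FRET signal versus DMSO baseline.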 A digest of the protocol: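 Cell-free TR-FRET binding assay with extracted PPARα protein, read 1 h after dosing. Primary screen in duplicate at 25 uM, with actives retested in concentration series. Loss of signal versus DMSO.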
In the case of `CC(C)=CCCC(C)CCO` (stereo unspecified), the call was inactive.

In the case of `COc1cccc(-c2ccc(/C=C\CN3CCCCCC3)cc2Cl)c1`, the result was inactive.

Consider `CNS(=O)(=O)c1cc(C(=O)N2CCC(CCN3C4CCC3CC(n3c(C)nc5ccccc53)C4)(c3cccc(F)c3)CC2)c(Cl)cc1F` (stereo unspecified), for which the compound was called inactive.

Take `O=C(O)c1cccc(Oc2ccccc2)c1`: the compound was called inactive.

In the case of `CCOC(=O)COc1ccc2c(c1)CC(NCC(O)c1cccc(Cl)c1)CC2` (stereo unspecified), the result was inactive.

For `Cn1cnc([N+](=O)[O-])c1Sc1ncnc2nc[nH]c12`, the compound was classed as inactive.

Turning to `Cc1ccc(N)cc1O`, the compound was classed as inactive.

Take `CC(C)=CCCC(C)=CC=O`: the call was inactive.

The target of another test is PGR (gene 5241) (UniProt P06401). Description: NVS_NR_hPR: NovaScreen (NVS) Nuclear Receptor Binding Assay for human Progestron Receptor (PR) (AID 2283360).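 Also: active means loss of bound radioligand signal versus DMSO baseline.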 The method in brief: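 T47D lysate; tritiated or iodinated radioligand; scintillation count at 18 h. DMSO = negative control/baseline. Primary: 25 uM, duplicate. Secondary: concentration series for actives.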
Sequence of PGR (gene 5241) (P06401 whole entry, looked up): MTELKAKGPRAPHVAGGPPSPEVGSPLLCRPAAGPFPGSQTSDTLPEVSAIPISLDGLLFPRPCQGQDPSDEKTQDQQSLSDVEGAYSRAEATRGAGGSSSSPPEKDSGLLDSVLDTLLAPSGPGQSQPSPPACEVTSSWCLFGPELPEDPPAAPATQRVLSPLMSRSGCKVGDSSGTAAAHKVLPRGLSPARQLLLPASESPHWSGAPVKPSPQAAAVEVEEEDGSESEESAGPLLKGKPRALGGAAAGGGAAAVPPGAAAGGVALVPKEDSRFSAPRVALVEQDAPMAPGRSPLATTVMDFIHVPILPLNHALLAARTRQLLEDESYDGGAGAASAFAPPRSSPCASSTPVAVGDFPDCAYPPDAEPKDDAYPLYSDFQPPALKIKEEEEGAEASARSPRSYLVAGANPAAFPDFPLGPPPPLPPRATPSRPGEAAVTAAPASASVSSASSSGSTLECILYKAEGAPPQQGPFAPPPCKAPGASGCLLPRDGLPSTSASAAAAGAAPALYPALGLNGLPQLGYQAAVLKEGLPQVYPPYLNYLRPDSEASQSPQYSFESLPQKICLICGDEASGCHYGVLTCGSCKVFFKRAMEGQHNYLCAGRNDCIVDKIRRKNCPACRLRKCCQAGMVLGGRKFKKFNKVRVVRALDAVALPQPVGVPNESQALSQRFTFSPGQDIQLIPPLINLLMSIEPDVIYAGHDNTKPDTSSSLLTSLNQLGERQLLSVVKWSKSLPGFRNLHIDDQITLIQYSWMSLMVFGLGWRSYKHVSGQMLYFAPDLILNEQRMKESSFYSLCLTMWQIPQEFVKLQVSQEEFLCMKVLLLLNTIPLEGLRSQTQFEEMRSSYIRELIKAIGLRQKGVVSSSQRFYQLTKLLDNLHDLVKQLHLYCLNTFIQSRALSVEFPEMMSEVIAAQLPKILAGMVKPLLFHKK
`COC(=O)CC(=O)OC`: the outcome was inactive.

For the compound `Cc1ccc(S(=O)(=O)O)cc1C`, the compound was called inactive.

On to `O=c1[nH]c2ccc(S(=O)CCN3CCC(Cc4ccc(F)cc4)CC3)cc2o1` (stereo unspecified), for which the compound was classed as inactive.

As for `O=P(OC(CCl)CCl)(OC(CCl)CCl)OC(CCl)CCl`, the AC50 is 5.78 µM (active).

Another test concerns the target human Thyroid Receptor Alpha (TRa), THRA (gene 7067) (UniProt P10827). Description: NVS_NR_hTRa_Antagonist: NovaScreen (NVS) Nuclear Receptor Binding Assay for human Thyroid Receptor Alpha Antagonism (TRa) (AID 2283362).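 Also: activity is loss of signal relative to DMSO baseline.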 A digest of the protocol: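 In this biochemical format, receptor protein is dosed with chemical and read after 1 hour via AlphaLISA. Decreases from the DMSO baseline indicate antagonist activity; screening used 25 uM in duplicate before concentration-response confirmation.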
Regarding `COc1cccc(-c2ccc(/C=C\CN3CCCCCC3)cc2Cl)c1`, the outcome was inactive.

`CNS(=O)(=O)c1cc(C(=O)N2CCC(CCN3C4CCC3CC(n3c(C)nc5ccccc53)C4)(c3cccc(F)c3)CC2)c(Cl)cc1F` (stereo unspecified): the call was inactive.

As to `Cn1cnc([N+](=O)[O-])c1Sc1ncnc2nc[nH]c12`, the outcome was inactive.

The next test addresses Glucocorticoid receptor (Homo sapiens) (UniProt P04150). Description: NVS_NR_hGR: NovaScreen (NVS) Nuclear Receptor Binding Assay for human Glucocorticoid Receptor (GR) (AID 2283363).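 As to AC50: activity is loss of specific radioligand binding signal relative to DMSO.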 A digest of the protocol: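 Cell-free radioligand displacement assay on extracted human GR, read 16 h after dosing by filter-based scintillation counting. Screened in duplicate at 25 uM, then concentration series for actives; loss of signal versus DMSO baseline.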
`COc1ccc2sc(C(=O)Nc3nnn[nH]3)c(OC(C)C)c2c1`: the call was inactive.

`Cn1c(=O)cc(Oc2ccc(F)cc2F)c2cnc(NCC(C)(C)O)nc21`: the AC50 is 2.48 µM (active).

In the case of `O=P(OC(CCl)CCl)(OC(CCl)CCl)OC(CCl)CCl`, the AC50 was 15.5 µM (active).

For `CCn1nc(Cc2ccccc2)cc1C1CCN(C[C@H]2C[C@H](N(C)[C@@H](C(=O)O)C(C)C)C[C@@H]2c2cccc(F)c2)CC1`, the compound was called inactive.

Turning to `CCC(C)(C)C(=O)O[C@H]1C[C@@H](C)C=C2C=C[C@H](C)[C@H](CC[C@@H]3C[C@@H](O)CC(=O)O3)[C@H]21`, the AC50 was 14.5 µM (active).

The next test addresses Nuclear receptor subfamily 1 group I member 2 (Homo sapiens) (UniProt O75469). Description: NVS_NR_hPXR: NovaScreen (NVS) Nuclear Receptor Binding Assay for human Pregnane X Receptor (PXR) (AID 2283365).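 Also: a drop in FRET signal versus DMSO baseline means the compound binds.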 A digest of the protocol:
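Read-out: TR-FRET, human PXR, 2 h post-dosing, cell-free. Loss of signal vs DMSO taken as binding activity; 25 uM primary, concentration series secondary.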
Turning to `COc1cccc(-c2ccc(/C=C\CN3CCCCCC3)cc2Cl)c1`, the call was inactive.

`Cc1ccc(N)cc1O`: the compound was classed as inactive.

Take `C=CCCCCCCCCC(=O)O`: the compound was classed as inactive.

In another test the target is guinea pig Sigma Receptor, Non-selective Binding, SIGMAR1 (gene 100135589) (UniProt Q60492). Description: NVS_OR_gSIGMA_NonSelective: NovaScreen (NVS) Nuclear Receptor Binding Assay for guinea pig Sigma Receptor, Non-selective Binding (AID 2283367). A digest of the protocol: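 Radioligand displacement on guinea pig brain membranes, read by filter-based scintillation counting 1 h after dosing. Loss of signal versus DMSO; initial duplicate single-point screen at 25 uM, actives followed in concentration series.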
Sequence of guinea pig Sigma Receptor, Non-selective Binding, SIGMAR1 (gene 100135589) (Q60492 whole entry, looked up): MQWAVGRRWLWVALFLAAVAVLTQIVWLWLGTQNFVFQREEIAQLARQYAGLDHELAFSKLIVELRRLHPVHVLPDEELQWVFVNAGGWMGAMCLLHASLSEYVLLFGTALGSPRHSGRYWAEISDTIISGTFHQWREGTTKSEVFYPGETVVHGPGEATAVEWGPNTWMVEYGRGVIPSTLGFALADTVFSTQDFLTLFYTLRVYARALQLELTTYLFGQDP
Regarding `CC[C@H]1CC[C@H](NCc2cc3c(cc2OC)[C@H]2C[C@H]2C(=O)N3C)[C@H](c2ccccc2)N1`, the AC50 is 10.9 µM (active).

`O=c1[nH]c2ccc(S(=O)CCN3CCC(Cc4ccc(F)cc4)CC3)cc2o1` (stereo unspecified): the AC50 was 0.339 µM (active).

Consider `COc1cccc(-c2ccc(/C=C\CN3CCCCCC3)cc2Cl)c1`, for which the AC50 is 0.0104 µM (active).

For `Cn1c(=O)cc(Oc2ccc(F)cc2F)c2cnc(NCC(C)(C)O)nc21`, the outcome was inactive.

Consider `CCOC(=O)COc1ccc2c(c1)CC(NCC(O)c1cccc(Cl)c1)CC2` (stereo unspecified), for which the compound was classed as inactive.

For a further test, the target named is human Adenosine Transporter (Adot), SLC29A1 (gene 2030) (UniProt Q99808). Description: NVS_TR_hAdoT: NovaScreen (NVS) Transporter Assay for human Adenosine Transporter (Adot) (AID 2283368). A digest of the protocol:
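U937-derived membranes, cell-free radioligand binding, filter scintillation 1 h after dosing. 25 uM duplicate screen; hits (e.g. 30% inhibition) run in concentration-response up to 50 uM; loss of signal versus DMSO.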
As to `Cn1c(=O)cc(Oc2ccc(F)cc2F)c2cnc(NCC(C)(C)O)nc21`, the AC50 is 25 µM (active).

As for `O=C(O)c1cccc(Oc2ccccc2)c1`, the result was inactive.

On to `Cc1ccc(N)cc1O`, for which the outcome was inactive.

For `CCC(C)(C)C(=O)O[C@H]1C[C@@H](C)C=C2C=C[C@H](C)[C@H](CC[C@@H]3C[C@@H](O)CC(=O)O3)[C@H]21`, the concentration at half-maximal activity (AC50) was 25 µM (active).

Another test deals with guinea pig Dopamine Transporter (DAT), gene 100714898. Description: NVS_TR_gDAT: NovaScreen (NVS) Transporter Assay for guinea pig Dopamine Transporter (DAT) (AID 2283369).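 Also: active compounds lower bound radioligand signal relative to DMSO.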 The method in brief:
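Primary pass: duplicate wells at 25 uM, threshold e.g. 30% inhibition. Follow-up: singleton concentration-response, highest 50 uM. Radioligand binding on guinea pig striatal membranes, 2 h, filtration scintillation detection.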
Turning to `O=c1[nH]c2ccc(S(=O)CCN3CCC(Cc4ccc(F)cc4)CC3)cc2o1` (stereo unspecified), the AC50 was 6.75 µM (active).

As to `COc1cccc(-c2ccc(/C=C\CN3CCCCCC3)cc2Cl)c1`, the AC50 was 14.5 µM (active).

Turning to `CCOC(=O)COc1ccc2c(c1)CC(NCC(O)c1cccc(Cl)c1)CC2` (stereo unspecified), the AC50 is 10.6 µM (active).

`CCn1nc(Cc2ccccc2)cc1C1CCN(C[C@H]2C[C@H](N(C)[C@@H](C(=O)O)C(C)C)C[C@@H]2c2cccc(F)c2)CC1`: the AC50 is 13.8 µM (active).

The record behind these values is PubChem BioAssay (EPA / NIEHS).
